The record followed here is ChEMBL document CHEMBL1201862, “PubChem BioAssay data set” (2004).

Among all 360,000 compounds or so, about 11,000 (3.1%) were called active. Not shown: some 4% with an inconclusive outcome. The rule behind the calls is not given here. The entries come from a sample that favours actives as a whole.

The assay concerns the target Thioredoxin glutathione reductase (Schistosoma mansoni) (UniProt Q962Y6). Put plainly: qHTS Assay for the Inhibitors of Schistosoma Mansoni Peroxiredoxins. [Related pubchem assays: 1011 (Confirmation Concentration-Response Assay for Inhibitors of the Schistosoma mansoni Redox Cascade ), 448 (Schistosoma Mansoni Peroxiredoxins (Prx2) and thioredoxin glutathione reductase (TGR) coupled assay)]. Format: functional.
For `Cc1ccc(CNC(=O)C(=O)NCC2OCCN2S(=O)(=O)c2ccc3c(c2)OCCO3)cc1` (stereo unspecified), the Potency is 631 µM (active). With `Nc1c2c(nn1-c1ccc(C(=O)O)cc1)CNC2`, the Potency entry was “inactive”. Under `Cl.N[C@@H](CCC(=O)O)C(=O)O` stands 5.01 µM (active). For the compound `Cc1c(C(=O)N2CCCCC2)c(S(=O)(=O)NCCc2ccc(Cl)cc2)c(C)n1C`, the Potency entry was “inactive”.

As to `Cc1ccc(CNC(=O)C(NS(=O)(=O)c2cccc3nsnc23)C(C)C)cc1` (stereo unspecified), the Potency entry is “inactive”. Under `CC(=O)N1CCc2cc(S(=O)(=O)Nc3ccc(C)cc3)ccc21` stands 316 µM (active).
